From PubChem BioAssay AID1159580 (chemical genetic matrix, 2015)
Several values for one entry are separate records, joined by “and”; a condition that tells them apart may be missing. Equal entries are not always repeated. Out of some 5,500 compounds screened, about 2,000 (36%) were called active. Inconclusive results (about 18%) are left out. Cut-off read from the data, not from the text of the source: active = normalized growth mostly below about 0.91 (no sharp cut-off); inconclusive = no clear call, values can overlap the other calls; inactive = mostly above about 0.92. The list shows a part of the results.

Experiment: chemical genetic growth profiling, strain panel (AID 1159580);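 note: tested at 20 µM; growth read once vehicle control cultures reached saturation at 30 °C; 1 = growth at the plate median or of vehicle wells; lower values mean less growth of the strain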
Conditions: S. cerevisiae deletion strains, growth OD

Measured: normalized growth

COc1cc(C)c2c(c1C=O)Oc1c(c(C)c(O)c3c1C(O)OC3=O)OC2=O (stereo not drawn)
inactive: locus YAL013W, strain DEP1, active compounds read low 1 | locus YAL021C, strain ccr4, active compounds read low 1.01 | locus YAL026C, strain drs2, active compounds read low 1.02 | locus YAL030W, strain snc1, active compounds read low 1.02 | locus YBL061C, strain skt5, active compounds read low 1.02 | locus YBR009C, strain hhf1, active compounds read low 1.03 | locus YBR021W, strain FUR4, active compounds read low 1.01 | locus YBR023C, strain chs3, active compounds read low 1.05 | locus YBR171W, strain sec66, active compounds read low 1.02 | locus YBR229C, strain ROT2, active compounds read low 0.949 | locus YBR231C, strain swc5, active compounds read low 1.01 | locus YBR279W, strain paf1, active compounds read low 1.01 | locus YCL011C, strain gbp2, active compounds read low 1.03 | locus YCL016C, strain dcc1, active compounds read low 1.03 | locus YCL029C, strain bik1, active compounds read low 0.984 | locus YCL061C, strain MRC1, active compounds read low 1.02 | locus YCL069W, strain vba3, active compounds read low 1.01 | locus YCR088W, strain abp1, active compounds read low 1.01 | locus YDL005C, strain med2, active compounds read low 0.946 | locus YDL035C, strain GPR1, active compounds read low 0.965 | locus YDL040C, strain nat1, active compounds read low 1.01 | locus YDL074C, strain BRE1, active compounds read low 0.959 | locus YDL101C, strain DUN1, active compounds read low 0.99 | locus YDL185W, strain tfp1, active compounds read low 0.972 | locus YDL192W, strain arf1, active compounds read low 0.984 | locus YDR001C, strain nth1, active compounds read low 1.01 | locus YDR069C, strain doa4, active compounds read low 1 | locus YDR101C, strain arx1, active compounds read low 0.981 | locus YDR137W, strain rgp1, active compounds read low 1.06 | locus YDR150W, strain NUM1, active compounds read low 0.994 | locus YDR159W, strain sac3, active compounds read low 1.02 | locus YDR162C, strain NBP2, active compounds read low 0.941 | locus YDR195W, strain ref2 0.924 | locus YDR297W, strain sur2, active compounds read low 1.01 | locus YDR318W, strain mcm21, active compounds read low 1 | locus YDR334W, strain swr1, active compounds read low 1 | locus YDR335W, strain msn5, active compounds read low 1.01 | locus YDR388W, active compounds read low 0.997 | locus YDR392W, strain spt3, active compounds read low 1 | locus YDR502C, strain sam2, active compounds read low 1.04 | locus YEL003W, strain gim4, active compounds read low 1.02 | locus YEL037C, strain rad23, active compounds read low 1.02 | locus YEL061C, strain CIN8 (second series), active compounds read low 1 | locus YEL061C, strain CIN8, active compounds read low 0.974 | locus YER015W, strain faa2, active compounds read low 1.01 | locus YER016W, strain bim1, active compounds read low 1.02 | locus YER110C, active compounds read low 0.981 | locus YER111C, strain swi4, active compounds read low 1.01 | locus YER155C, strain BEM2 (second series), active compounds read low 1.02 | locus YER155C, strain BEM2, active compounds read low 0.995 | locus YER167W, strain BCK2, active compounds read low 0.986 | locus YFR010W, strain ubp6, active compounds read low 1.02 | locus YGL078C, strain dbp3, active compounds read low 1.02 | locus YGL086W, strain mad1, active compounds read low 1.01 | locus YGL167C, strain pmr1, active compounds read low 1.01 | locus YGL173C, strain kem1, active compounds read low 1.03 | locus YGL227W, strain vid30, active compounds read low 1.02 | locus YGL240W, strain doc1, active compounds read low 1.08 | locus YGL248W, strain PDE1, active compounds read low 1.02 | locus YGL253W, strain hxk2, active compounds read low 1.02 | locus YGR135W, strain pre9, active compounds read low 1.06 | locus YGR252W, strain gcn5, active compounds read low 1.05 | locus YHR013C, strain ard1, active compounds read low 1.05 | locus YHR027C, strain rpn1, active compounds read low 1.01 | locus YHR030C, strain SLT2, active compounds read low 0.992 and 0.99 | locus YHR079C, strain IRE1 (second series), active compounds read low 0.991 | locus YHR079C, strain IRE1, active compounds read low 0.994 | locus YHR094C, strain hxt1, active compounds read low 0.982 | locus YHR129C, strain ARP1, active compounds read low 0.984 | locus YHR142W, strain chs7, active compounds read low 1.05 | locus YHR200W, strain rpn10, active compounds read low 0.999 | locus YIL066C, strain RNR3, active compounds read low 0.97 | locus YIL073C, strain SPO22, active compounds read low 1.06 | locus YIL125W, strain kgd1, active compounds read low 0.984 | locus YIR030C, strain dcg1, active compounds read low 0.982 | locus YJL092W, strain hpr5, active compounds read low 1.01 | locus YJL095W, strain BCK1 (second series), active compounds read low 1.02 | locus YJL095W, strain BCK1, active compounds read low 1.08 and 0.976 | locus YJL115W, strain asf1, active compounds read low 1 | locus YJL129C, strain trk1, active compounds read low 1.03 | locus YJL134W, strain LCB3, active compounds read low 0.986 | locus YJL154C, strain vps35, active compounds read low 1.02 | locus YJL164C, strain tpk1, active compounds read low 1.03 | locus YJL166W, strain qcr8, active compounds read low 1.03 | locus YJL168C, strain set2, active compounds read low 0.993 | locus YJL187C, strain SWE1 (second series), active compounds read low 0.988 | locus YJL187C, strain SWE1, active compounds read low 1.02 | locus YJR066W, strain TOR1, active compounds read low 0.919 | locus YKL009W, strain mrt4, active compounds read low 0.948 | locus YKL068W, active compounds read low 0.983 | locus YKL085W, strain MDH1 (second series), active compounds read low 0.968 | locus YKL085W, strain MDH1, active compounds read low 0.968 | locus YKL160W, strain elf1, active compounds read low 1.03 | locus YKL190W, strain CNB1, active compounds read low 0.989 | locus YKR001C, strain vps1, active compounds read low 0.991 | locus YKR026C, strain gcn3, active compounds read low 1.01 | locus YKR091W, strain srl3, active compounds read low 1.01 | locus YLL001W, strain dnm1, active compounds read low 1.01 | locus YLL026W, active compounds read low 1.02 | locus YLL041C, strain sdh2, active compounds read low 1.01 | locus YLR027C, strain aat2, active compounds read low 1 | locus YLR039C, strain RIC1, active compounds read low 1.01 | locus YLR058C, strain SHM2, active compounds read low 0.966 | locus YLR102C, strain apc9, active compounds read low 0.986 | locus YLR113W, strain HOG1, active compounds read low 0.956 | locus YLR221C, strain rsa3, active compounds read low 1.03 | locus YLR258W, strain gsy2, active compounds read low 1.03 | locus YLR262C, strain YPT6 (second series), active compounds read low 1.06 | locus YLR268W, strain sec22, active compounds read low 0.975 | locus YLR320W, strain mms22, active compounds read low 1.06 | locus YLR330W, strain CHS5, active compounds read low 0.983 | locus YLR342W, strain FKS1 (second series), active compounds read low 0.99 | locus YLR342W, strain FKS1, active compounds read low 1.03 | locus YLR357W, strain rsc2, active compounds read low 0.997 | locus YLR370C, strain arc18, active compounds read low 1.02 | locus YLR371W, strain rom2, active compounds read low 0.972 | locus YLR384C, strain iki3, active compounds read low 1.01 | locus YLR418C, strain cdc73, active compounds read low 1.05 | locus YML016C, strain PPZ1, active compounds read low 0.985 | locus YML032C, strain rad52, active compounds read low 0.985 | locus YML120C, strain ndi1, active compounds read low 1.02 | locus YML124C, strain tub3, active compounds read low 0.996 | locus YMR058W, strain fet3, active compounds read low 0.996 | locus YMR078C, strain ctf18, active compounds read low 0.995 | locus YMR125W, strain sto1, active compounds read low 0.999 | locus YMR129W, active compounds read low 1.01 | locus YMR205C, strain PFK2, active compounds read low 1.03 | locus YMR223W, strain ubp8, active compounds read low 1 | locus YMR231W, strain pep5, active compounds read low 1.02 | locus YMR307W, strain GAS1, active compounds read low 0.922 | locus YNL067W, strain RPL9B, active compounds read low 1 | locus YNL071W, strain lat1, active compounds read low 1.02 | locus YNL128W, strain TEP1, active compounds read low 0.918 | locus YNL183C, strain NPR1, active compounds read low 0.935 | locus YNL209W, strain ssb2, active compounds read low 1 | locus YNL233W, strain BNI4, active compounds read low 1.02 | locus YNL248C, strain rpa49, active compounds read low 1.05 | locus YNL250W, strain rad50, active compounds read low 0.984 | locus YNL271C, strain bni1, active compounds read low 0.989 | locus YNL298W, strain CLA4, active compounds read low 0.987 | locus YNL307C, strain MCK1, active compounds read low 1 | locus YNL322C, strain KRE1 (second series), active compounds read low 1.01 | locus YNR049C, strain mso1, active compounds read low 1.02 | locus YNR052C, strain pop2, active compounds read low 1.02 | locus YOL012C, strain htz1 0.777 | locus YOL147C, strain pex11, active compounds read low 0.991 | locus YOR001W, strain rrp6, active compounds read low 1.03 | locus YOR061W, strain CKA2, active compounds read low 0.952 | locus YOR069W, strain VPS5, active compounds read low 0.992 | locus YOR070C, strain gyp1, active compounds read low 1.01 | locus YOR080W, strain dia2, active compounds read low 1.02 | locus YOR083W, strain WHI5, active compounds read low 1.03 | locus YOR106W, strain vam3, active compounds read low 1.03 | locus YOR136W, strain idh2, active compounds read low 0.987 | locus YOR144C, strain elg1, active compounds read low 0.99 | locus YOR184W, strain ser1, active compounds read low 0.959 | locus YOR231W, strain MKK1, active compounds read low 0.975 | locus YOR265W, strain rbl2, active compounds read low 1.01 | locus YOR270C, strain vph1, active compounds read low 1.15 | locus YOR290C, strain snf2, active compounds read low 1.01 | locus YOR316C, strain cot1, active compounds read low 1 | locus YPL051W, strain arl3, active compounds read low 1.04 | locus YPL055C, strain LGE1, active compounds read low 0.899 | locus YPL078C, strain atp4, active compounds read low 1.03 | locus YPL106C, strain sse1, active compounds read low 1.02 | locus YPL240C, strain hsp82, active compounds read low 1.01 | locus YPL241C, strain CIN2, active compounds read low 0.995 | locus YPL256C, strain CLN2, active compounds read low 0.974 | locus YPR119W, strain clb2, active compounds read low 1 | locus YPR141C, strain kar3, active compounds read low 0.979 | locus YPR163C, strain tif3, active compounds read low 1 | locus YPR167C, strain met16, active compounds read low 1.02 | strain wtn01, active compounds read low 0.976
